{"source": "paper PMC4552634", "about": "“A New Set of Chemical Starting Points with Plasmodium falciparum Transmission-Blocking Potential for Antimalarial Drug Discovery” (PLoS ONE, 2015)", "note": "About 3,200 (25%) of roughly 13,000 compounds showed an effect of 50% or more. The list shows a part of the results."}
{"tested_on": "P. falciparum stage V gametocytes", "parameters": "BacTiter-Glo ATP luminescence viability of purified stage V gametocytes in 384-well plates, per cent inhibition versus DMSO", "conditions": "48 h, 5 µM; inhibitor", "units": {"% Inhibition": "%"}}
{"smiles": "CN(C)CCNCc1ncsc1-c1ccc2c(Nc3ccc(F)cc3Cl)ccnc2c1", "note": "[TCMDC-138466]", "% Inhibition": 30.52}
{"smiles": "CCC[C@@H]([C@@H](CC1CCCCC1)C(=O)N[C@H](C(=O)Nc1nccs1)C(C)(C)SC)N(O)C=O", "note": "[TCMDC-138113]", "% Inhibition": -0.06569}
{"smiles": "Cc1[nH]c(C)c(-c2ccc(-c3ccc(OCC(F)(F)F)cc3)nc2)c(=O)c1Cl", "note": "[TCMDC-132306]", "% Inhibition": 43.23}
{"smiles": "CN(C)CCNC(=O)[C@H](CC1CCCCC1)NC(=O)c1ccc(O)c(-c2ccc(Cl)c(Cl)c2)c1", "note": "[TCMDC-140865]", "% Inhibition": 44.5}
{"smiles": "COc1ccc(-c2ccc(NC(=O)c3ccc(Cl)cc3)cc2)cc1CN1CCC(O)CC1", "note": "[TCMDC-133337]", "% Inhibition": 0.3946}
{"smiles": "Cc1cccc2nc(-c3cccc(-c4ccc(CN5CCC(C(N)=O)CC5)cc4)c3)[nH]c12.O=C(O)C(F)(F)F", "note": "[TCMDC-132697]", "% Inhibition": 21.78}
{"smiles": "CC(C)Cn1c(Sc2ccc(C#N)c([N+](=O)[O-])c2)nnc1-c1ccc(N(C)C)cc1", "note": "[TCMDC-135612]", "% Inhibition": 35.05}
{"smiles": "O=c1cc(NCCCNCc2ccc3c(c2)OC(F)(F)O3)[nH]c2ccccc12", "note": "[TCMDC-139426]", "% Inhibition": -44.23}
{"smiles": "CCOc1cc(CNCCCCCCNCc2cc(OCC)c(OCC)c3ccccc23)c2ccccc2c1OCC", "note": "[TCMDC-137939]", "% Inhibition": 106}
{"smiles": "Cc1cc2nc(NC3=NC4(c5ccccn5)N=C(Nc5nc6cc(C)c(C)cc6[nH]5)NC4(c4ccccn4)N3)[nH]c2cc1C", "note": "(stereo not drawn) [TCMDC-139105]", "% Inhibition": -75.39}
{"smiles": "O=C(NCC1COc2ccccc2O1)c1cnc2c(c1)nc(-c1cnc(-c3ccccc3)[nH]1)n2CCSCc1c(F)cccc1Cl", "note": "(stereo not drawn) [TCMDC-139692]", "% Inhibition": 12.96}
{"smiles": "Cc1[nH]c(C)c(-c2ccc(OCCOc3ccc(C(F)(F)F)cn3)cc2)c(=O)c1Br", "note": "[TCMDC-135554]", "% Inhibition": 40.45}
{"smiles": "N=c1ccn(CC(=NO)c2ccc(Cl)c(Cl)c2)cc1", "note": "[TCMDC-139033]", "% Inhibition": -35.74}
{"smiles": "COc1ccc(C2CC(c3cccs3)=NN2C(=O)CNc2ccccc2F)cc1OC", "note": "(stereo not drawn) [TCMDC-123552]", "% Inhibition": -9.982}
{"smiles": "COc1ccc(S(=O)(=O)NC2CCN(c3cc(C)nc(Nc4cccc(C#N)c4)n3)CC2)cc1", "note": "[TCMDC-134215]", "% Inhibition": 11.7}
{"smiles": "CCCc1cc(C)ccc1OCCCON1C(N)=NC(N)=NC1(C)C", "note": "[TCMDC-131320]", "% Inhibition": 40.89}
{"smiles": "Cc1noc(NC(=O)c2sc3ccccc3c2O)c1C", "note": "[TCMDC-124523]", "% Inhibition": 7.208}
{"smiles": "Cc1ccc(NC(C)C(=O)Nc2ccccc2)cc1S(=O)(=O)N1CCCCCC1", "note": "(stereo not drawn) [TCMDC-124868]", "% Inhibition": -63.29}
{"smiles": "Cc1cccc(NC(=S)NC2CCN(CCCCCNC(=O)/C=C/c3ccc(Cl)c(Cl)c3)CC2)c1", "note": "[TCMDC-139390]", "% Inhibition": -46.46}
{"smiles": "O=C(Nc1cc(F)cc(F)c1)N1CCOC(CCN2CCC3(CCc4ccccc43)CC2)(c2ccc(Cl)c(Cl)c2)C1", "note": "(stereo not drawn) [TCMDC-135331]", "% Inhibition": -8.718}
{"smiles": "COC(=O)c1cccc(CNCc2cccc(-c3cccc(-c4nc5cc(C(F)(F)F)ccc5[nH]4)c3)c2)c1.O=C(O)C(F)(F)F", "note": "[TCMDC-132949]", "% Inhibition": 2.495}
{"smiles": "Cc1[nH]c(C)c(-c2ccc(Oc3ccc(Cl)cc3Cl)cc2)c(=O)c1Br", "note": "[TCMDC-137533]", "% Inhibition": 62.65}
{"smiles": "Cc1cc(CNCCCCCCCNCc2ccc(Cl)cc2)ccc1O", "note": "[TCMDC-140417]", "% Inhibition": -6.741}
{"smiles": "O=S(=O)(c1c(Cl)cc(Cl)cc1Cl)N1CCCCC(c2ccc(C(F)(F)F)cc2)=N1", "note": "[TCMDC-134541]", "% Inhibition": 71.02}
{"smiles": "Nc1ncc(-c2cccc(CCN3CCOCC3)c2)cc1-c1nc2ccc(Br)cc2[nH]1", "note": "[TCMDC-133135]", "% Inhibition": 15.3}
{"smiles": "COc1ccc(N2C(=O)c3c(c4ccccc4n3C)C2c2ccccc2O)cc1", "note": "(stereo not drawn) [TCMDC-124403]", "% Inhibition": -39.6}
{"smiles": "c1cncc(CN2CCCN(c3ccc4c(c3)CCN(Cc3ccc(-c5ncc[nH]5)cc3)CC4)CC2)c1", "note": "[TCMDC-136551]", "% Inhibition": -8.506}
{"smiles": "CC(CN1CCN(C)CC1)C(=O)Nc1cccc(-c2ccc(-c3nc4ccc(F)cc4[nH]3)cc2)c1", "note": "(stereo not drawn) [TCMDC-137146]", "% Inhibition": 77.49}
{"smiles": "O=C(Nc1cccc(-c2cccc(-c3nc4ccccc4[nH]3)c2)c1)c1cccnc1", "note": "[TCMDC-136928]", "% Inhibition": 76.9}
{"smiles": "Nc1ncc(Cc2cc(Cl)c(N)c3ncccc23)c(N)n1", "note": "[TCMDC-137889]", "% Inhibition": 44.6}
{"smiles": "COc1cc(Cc2cnc(N)nc2N)cc(OCCCCC2SC(=O)NC2=O)c1Br", "note": "(stereo not drawn) [TCMDC-137240]", "% Inhibition": 11.21}
{"smiles": "CCCCNCc1ccc(-c2nc(CN(CCCN3CCN(C)CC3)C(=O)Nc3cccc(Cl)c3)cs2)cc1", "note": "[TCMDC-141637]", "% Inhibition": 88.1}
{"smiles": "COc1ccccc1C1CCN(C2CCC(NC(=O)/C=C/c3ccc(F)c(F)c3)CC2)CC1", "note": "(stereo not drawn) [TCMDC-133493]", "% Inhibition": -77.67}
{"smiles": "Fc1ccc2nc(-c3cccc(-c4ccc(CN5CCCCC5)cc4)c3)[nH]c2c1", "note": "[TCMDC-133887]", "% Inhibition": 2.75}
{"smiles": "CC(C)c1ccc2oc(-c3ccc(NC(=O)c4ccc([N+](=O)[O-])o4)cc3)nc2c1", "note": "[TCMDC-124010]", "% Inhibition": 79.92}
{"smiles": "Cc1cc(N2Cc3ccccc3C2)nc(Nc2ccc(S(=O)(=O)N3CCOCC3)cc2)n1", "note": "[TCMDC-134229]", "% Inhibition": -25.67}
{"smiles": "CCOC(=O)CN1Cc2cc(NCc3ccc4ccc5nc(C)[nH]c(=O)c5c4c3)ccc2C1=O", "note": "[TCMDC-137815]", "% Inhibition": 10.92}
{"smiles": "O=C(Nc1cccc(CN2CCN(Cc3ccc(O)cc3)CC2)c1)c1cccc(C(F)(F)F)c1", "note": "[TCMDC-141885]", "% Inhibition": -19.52}
{"smiles": "COc1ccc2nccc(NC(=O)N3CCC(NCCOc4cc(F)cc(F)c4)CC3)c2n1", "note": "[TCMDC-140666]", "% Inhibition": 29.69}
{"smiles": "O=C(N[C@@H](CC1CCCCC1)C(=O)NCc1cccc2ccccc12)c1ccc(O)c(-c2ccc(Cl)c(Cl)c2)c1", "note": "[TCMDC-140879]", "% Inhibition": 41.81}
{"smiles": "CCCCc1ccc(C(=O)Nc2ccc3nc(N4CCN(C)CC4)cc(C)c3c2)cc1", "note": "[TCMDC-125570]", "% Inhibition": -31.24}
{"smiles": "Fc1cc(Cl)ccc1Nc1ccnc2cc(-c3ccc(CN4CCOCC4)o3)ccc12", "note": "[TCMDC-138393]", "% Inhibition": 99.43}
{"smiles": "O=C1OC2(CN1CC1CCN(Cc3ccc(O)cc3Cl)C1)c1ccccc1-c1ccccc12", "note": "(stereo not drawn) [TCMDC-136313]", "% Inhibition": 14.23}
{"smiles": "CCN(CC)CCN(Cc1ccc(-c2ccc(C(F)(F)F)cc2)cc1)C(=O)Cn1c(CCc2cccc(F)c2F)nc(=O)c2cc(F)c(F)cc21", "note": "[TCMDC-141089]", "% Inhibition": 67.52}
{"smiles": "COc1ccc(C(=O)N2CCC(CN3CCOC(c4ccccc4)(c4ccccc4)C3)CC2)cc1", "note": "[TCMDC-136347]", "% Inhibition": 57.99}
{"smiles": "O=C(Nc1ccc(CCN2CCC(c3nc(COCC(F)(F)F)c(-c4ccccc4)o3)CC2)cc1)c1ccc(F)cc1", "note": "[TCMDC-131904]", "% Inhibition": -33.25}
{"smiles": "CCCCCCc1ncc(-c2cc3cc(O)c(-c4ccccc4)cc3oc2=O)s1", "note": "[TCMDC-124096]", "% Inhibition": -4.644}
{"smiles": "COc1ccc(-c2cncc3ccc(C(=O)NCc4ccncc4)nc23)cc1", "note": "[TCMDC-125411]", "% Inhibition": 51.25}
{"smiles": "O=C(Nc1ccc2c(c1)OCCO2)c1cc(-c2cccnc2)nc2ccc(Cl)cc12", "note": "[TCMDC-124362]", "% Inhibition": -23.33}
{"smiles": "Cc1nc2ccc([N+](=O)[O-])cc2c(=O)n1OCc1ccccc1", "note": "[TCMDC-131598]", "% Inhibition": 18.76}
{"smiles": "CCC(C)NS(=O)(=O)c1ccc2nc(Nc3ccc(C)cc3)n(C3CCCCC3C)c2c1", "note": "(stereo not drawn) [TCMDC-136231]", "% Inhibition": -48.39}
{"smiles": "COCCCNc1sc(S(=O)(=O)c2ccccc2)nc1S(=O)(=O)c1ccc(Cl)cc1", "note": "[TCMDC-124764]", "% Inhibition": -6.212}
{"smiles": "C=C[C@H]1CN2CC[C@H]1C[C@H]2[C@H](O)c1cc(/C=C/c2ccc(F)cc2)nc2ccc(OC)cc12", "note": "[TCMDC-141366]", "% Inhibition": -44.1}
{"smiles": "CCN(CC)Cc1cc(Nc2ccnc3cc(Cl)ccc23)ccc1O", "note": "[TCMDC-123932]", "% Inhibition": -15.23}
{"smiles": "CCCCCc1cc(O)c2c(c1)OC(C)(C)CC2C1=CCN(Cc2cccnc2)CC1", "note": "(stereo not drawn) [TCMDC-131417]", "% Inhibition": -23.46}
{"smiles": "Cc1cccc2nc(-c3ccc(-c4ccc(CNCCNC(=O)c5ccnn5C)cc4)cc3)[nH]c12.O=C(O)C(F)(F)F", "note": "[TCMDC-133017]", "% Inhibition": 85.49}
{"smiles": "CCCC(CNCc1cccc(C)c1)CNc1cc(=O)c2ccccc2[nH]1", "note": "(stereo not drawn) [TCMDC-139435]", "% Inhibition": 10.27}
{"smiles": "Cn1c(NCc2cc(F)cc3c2OCOC3)nc2cc(Nc3ccnc(Nc4cccc(CS(C)(=O)=O)c4)n3)ccc21", "note": "[TCMDC-134151]", "% Inhibition": -2.358}
{"smiles": "N#Cc1ccc(-c2ccc3nc(N4CCCN(C5CCC5)CC4)ccc3c2)cc1", "note": "[TCMDC-136368]", "% Inhibition": 18.23}
{"smiles": "COc1ccc(NC(=O)NC2CCN(CCCOc3cc(C)nc4ccccc34)CC2)cc1OC", "note": "[TCMDC-136281]", "% Inhibition": 77.42}
{"smiles": "CCN(CC)CCNC(=O)c1ccc(N=Cc2c(O)[nH]c3ccc(S(=O)(=O)Cc4c(Cl)cccc4Cl)cc23)cc1", "note": "[TCMDC-135945]", "% Inhibition": 35.17}
{"smiles": "COc1c(C2CCN(CCCCNC(=O)c3cccc(-c4ccc(C(F)(F)F)cc4)c3)CC2)ccc2c1CCCC2", "note": "[TCMDC-138701]", "% Inhibition": 48.96}
{"smiles": "Cc1cc(CN2CCN(CCOC(c3ccccc3)c3ccccc3)CC2)ccc1O", "note": "[TCMDC-135695]", "% Inhibition": -7.709}
{"smiles": "Cc1cccc2[nH]c(-c3ccc(-c4ccc(CN5CCCC(N)C5)cc4)cc3)nc12", "note": "(stereo not drawn) [TCMDC-133863]", "% Inhibition": 93.4}
{"smiles": "Cc1[nH]c(C)c([N+](=O)[O-])c(=O)c1-c1ccc(Oc2ccc(OC(F)(F)F)cc2)cc1", "note": "[TCMDC-135555]", "% Inhibition": -1.899}
{"smiles": "Cc1ccc(C)c2sc(N3CCN(C(=O)c4ccc([N+](=O)[O-])o4)CC3)nc12", "note": "[TCMDC-124315]", "% Inhibition": 103}
